Results: PubChem BioAssay AID1745849 (National Center for Advancing Translational Sciences (NCATS), 2022)
About 320 (15%) of roughly 2,100 compounds were called active. Roughly 52% stayed inconclusive and do not appear here. Some of the results follow. Unmarked numbers belong to inactive results. Calls follow the shape of the dose curve; as a rule, active = well fitted cell-killing curve with a large enough effect; inconclusive = small, poorly fitted or top-dose-only effect, or effect the other way; inactive = flat fitted curve, though single readings scatter.

Assay: Viability Counterscreen for CMV-Luciferase Assay of Inhibitors of ATXN expression; also: nearly all actives have a fitted effect of over 55% in size
Conditions: HEK-293 CMV-luciferase cells viability, protease fluorescence, 24 h; activity change, negative = cytotoxicity: at the top concentration
Summary of the method: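 HEK-293 cells stably expressing CMV-luciferase, treated 24 hr at 37 °C with compounds (several concentrations). Viability by Gly-Phe-AFC fluorescence (25 uM final, 30 min); reporter by SteadyGlo luminescence after 5 min.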
% is scaled to controls: 0 for no effect and ±100 for the full control effect; potency is read from the fitted curve at half-maximal effect.

Compound	activity change, negative = cytotoxicity	Potency
Cn1cccc1/C=N/N1CCN(Cc2ccccc2Cl)CC1	-9.25% [at 57.5 µM]	
O=[N+]([O-])c1ccc(O)c(/C=N\N=C2c3ccccc3-c3ccccc32)c1		10 µM (active)
c1ccc(-c2sc3ccccc3c2-c2ccc(OCCN3CCCC3)cc2)cc1		35.5 µM (active)
COc1ccc(/C=C/C(=O)Nc2cccc(F)c2)cc1S(=O)(=O)N1CCOCC1	-29.3% [at 57.5 µM]	
CCCC1CCC(c2ccc(C(=O)NN)cc2)CC1 (stereo not given)	6.52%	
Cc1cc(N/N=C\c2ccc(Br)cc2)nc(-n2nc(C)cc2C)n1	-7.45% [at 57.5 µM]	
CC(=O)NC(c1ccco1)c1cc(Cl)c2cccnc2c1O (stereo not given)	-1.71% [at 57.5 µM]	
COc1cc2cc(C(=O)NC(C)c3cccc4ccccc34)c(N)nc2cc1OC (stereo not given)	1.89%	
Oc1ccc(Cl)c2cccnc12	25% [at 57.5 µM]	
N=c1n(CCN2CCCCC2)c2ccccc2n1CC(O)c1ccc(Cl)c(Cl)c1 (stereo not given)		20 µM (active)
Cc1cc(N2CCN(c3nc(-c4ccccc4)cs3)CC2)c2ccccc2n1	-8.04%	
CCC(=O)NC(C)c1cc(Cl)c2cccnc2c1O (stereo not given)	-22%	
Cc1c(C(=O)NCc2ccc(Cl)c(Cl)c2)sc(=O)n1Cc1ccc(S(C)(=O)=O)cc1	-12.2%	
O=c1c2c(-c3ccccc3)csc2nc2c3ccccc3c(NCCN3CCOCC3)nn12	-22%	
CCOc1ccc(/C=N/NC(=O)C(O)c2ccccc2)c(O)c1 (stereo not given)	-21.2%	
N#Cc1c(NCCN)nc(-c2ccco2)c2c1CCCC2	-25.6% [at 57.5 µM]	
Oc1c(C(Nc2cccc(C(F)(F)F)c2)c2cccnc2)ccc2cccnc12 (stereo not given)	-27.3% [at 57.5 µM]	
FC(F)(F)c1ccc(N2CCN(c3cc(-c4ccccc4)nc4ncnn34)CC2)nc1	-18.5%	
COc1cc(N)ccc1Nc1c2ccccc2nc2ccccc12		14.1 µM (active)
CC(C)=C1SC(N2CCN(c3ccc(C)c(Cl)c3)CC2)=NC1=O	-9.92%	
O=C(N/N=C/c1ccccc1O)/C(=C/c1ccccc1)CCO	-7.96%	
Cc1ccnc(NC(=O)C2CCN(S(=O)(=O)c3c(C)c(C)cc(C)c3C)CC2)c1		15.8 µM (active)
COc1ccc(NC2=NCC(Cc3ccc(Br)cc3)S2)cc1 (stereo not given)	-18.7%	
Cn1nnnc1Sc1ncnc2scc(-c3cccs3)c12		8.91 µM (active)
Cc1nc(N=C(N)N)nc2c(C)cccc12		8.91 µM (active)

Compound	activity change, negative = cytotoxicity	Potency
O=C(/C=C/NNC(=O)c1ccccc1)c1ccc([N+](=O)[O-])cc1		12.6 µM (active)
Cc1ccc(-c2cc(-c3ccccc3)nc(NN)n2)cc1	-26.4% [at 57.5 µM]	
CCOC(=O)N1CCN(S(=O)(=O)c2ccc(C(=O)NNc3nc4c(C)cc(C)cc4s3)cc2)CC1		1.58 µM (active)
O=C(O)COc1ccc2oc3ccccc3c2c1	-0.968%	
COC(=O)c1ccc(Oc2nc(NC(C)C)nc(N(C)C)n2)cc1	-16.8%	
CN(C)CCNc1ccc2ncn3c4ccc(O)cc4c(=O)c1c23	7.3%	
COc1ccc(C(=O)NC(=C(Cl)Cl)S(=O)(=O)c2ccc(C)cc2)cc1	-28.4%	
O=c1cc(-c2c(F)c(F)c(F)c(F)c2F)oc2ccccc12	-23.6%	
Cc1cc(/C=N/n2cnnc2)c(C)n1-c1ccc(OCc2ccc(Cl)cc2Cl)cc1		28.2 µM (active)
CCCc1cc(C(=O)Nc2ccc(C(=O)c3ccc(C)cc3)cc2)n(C)n1	-12.3%	
CC(=O)N1c2ccc(S(=O)(=O)N3CCC(C(=O)Nc4cccc(C(F)(F)F)c4)CC3)cc2CC1C (stereo not given)	-28.3% [at 57.5 µM]	
COCC(C)n1c(C)cc(C(=O)COC(=O)c2cccn2C)c1C (stereo not given)	6.82%	
Cc1ccc(/C=C2\SC(=S)N(CCCC(=O)Nc3cc(C)on3)C2=O)cc1	-24.9%	
COc1ccccc1OCCN1CSC(=S)N(C)C1		11.2 µM (active)
Cn1c(COc2ccc(Cl)cc2)nnc1SCc1ncc(-c2ccccc2)o1	-18.9% [at 57.5 µM]	
O=C(Cn1cnc([N+](=O)[O-])c1)Nc1cc(Oc2ccc(Cl)cc2Cl)cc([N+](=O)[O-])c1	-25.4%	
O=c1oc2ccccc2c(O)c1Cc1cc(Cl)c2cccnc2c1O	15.7% [at 57.5 µM]	
Cc1c(C(=O)Nc2nccs2)sc2nc(-c3cccs3)cc(C(F)(F)F)c12	-21.8%	
COc1ccc(CNCCC(c2ccc(OC(C)C)cc2)c2ccccc2OC)cc1 (stereo not given)	-17%	
CC[n+]1c(C=C2C=C(C)OC(C)=C2)sc2ccccc21		14.1 µM (active)
CCOc1cc(CNCCO)cc(Br)c1OCc1ccccc1	2.53% [at 57.5 µM]	
O=c1[nH]c(CN2CCN(c3ncccn3)CC2)nc2c(Br)cc(Br)cc12	13.6%	
COc1ccc(-c2csc(NC(=O)c3ccccc3NS(=O)(=O)c3ccc(F)c(F)c3)n2)cc1		2.24 µM (active)
Cc1ccc2[nH]c(O)c(N=NC(=O)C3CC3c3ccccc3)c2c1Br (stereo not given)	-3.8%	
O=C(NC(Nc1ncc(S(=O)(=O)c2ccc([N+](=O)[O-])cc2)s1)(C(F)(F)F)C(F)(F)F)c1ccc(Cl)cc1		10 µM (active)
